mcGAS lum = inhibitors of mouse cGAS; Q8C6L5; recombinant cGAS, Kinase-Glo ATP depletion luminescence; inhibition, % at 12.5 µM; actives 0.15% (n = 160,000)
NPYLR7 agonist = activates Aedes aegypti NPYLR7 receptor | activation, % at 10 µM | HEK293T NPYLR7/Galpha15, GCaMP6s calcium fluorescence | actives 0.15% (n = 270,000); in the data active = activation above about 40%
hcGAS lum = inhibitors of human cGAS; Q8N884; recombinant h-cGAS, ATP depletion, Kinase-Glo luminescence; inhibition, % at 12.5 µM; actives 0.081% (n = 290,000); AID 1259398
Target sequence (Q8N884 whole entry, looked up): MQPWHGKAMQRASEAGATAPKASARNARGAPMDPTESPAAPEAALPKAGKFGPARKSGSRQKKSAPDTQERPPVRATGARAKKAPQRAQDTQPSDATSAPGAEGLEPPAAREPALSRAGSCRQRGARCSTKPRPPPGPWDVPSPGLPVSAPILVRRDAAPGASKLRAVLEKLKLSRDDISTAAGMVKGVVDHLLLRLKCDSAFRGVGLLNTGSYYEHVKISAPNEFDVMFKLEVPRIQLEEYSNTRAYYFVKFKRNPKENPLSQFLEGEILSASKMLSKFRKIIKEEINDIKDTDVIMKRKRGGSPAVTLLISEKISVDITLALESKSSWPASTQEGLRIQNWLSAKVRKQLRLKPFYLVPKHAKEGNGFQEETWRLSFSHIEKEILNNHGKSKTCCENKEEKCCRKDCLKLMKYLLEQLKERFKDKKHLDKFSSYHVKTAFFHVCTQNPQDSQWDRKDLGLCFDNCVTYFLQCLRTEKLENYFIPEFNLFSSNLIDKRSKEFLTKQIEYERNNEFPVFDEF
Numbers stand for hits; – = inactive; · = not tested or not shown; ! = not confirmed by another sample. In the library only some 0.3% were active in any assay of this set; here they are far more common. Rule as the data show it, unless noted: active = inhibition above about 40%; inactive = the rest.

SMILES	mcGAS lum	NPYLR7 agonist	hcGAS lum
COc1cc(NC(=O)Cc2ccc(N3CCCC3=O)cc2)cc(OC)c1	–	–	–
Nc1nc(Nc2ccccc2)nc2c1ncn2[C@@H]1O[C@H](CO)[C@H](O)C1O (some centres not stated)	–	–	–
CC1CCCN1C(=O)c1ccc2nc(-c3cccs3)[nH]c2c1 (configuration not stated)	–	–	–
Nc1ccc(-c2nc3ccccc3o2)c(Cl)c1	–	–	–
CCN1C(=Cc2cc(C)[n+](CCOC)c(C)c2)Sc2ccccc21	·	124	–
O=C(c1snc2c(=O)n(Cc3ccccc3)c(=O)[nH]c12)N1CCSCC1	·	64.6	–
CC(C)Oc1nc(-c2ccco2)n(-c2ccc(N)cc2)n1	·	–	–
Nc1ccccc1-c1nc(-c2ccccc2)nc2ccccc12	–	–	–
COc1ccc(Cl)cc1NC(=O)/C(C#N)=C/c1coc2ccc(C)cc2c1=O	·	49.6	–
COc1cc(C=C(C#N)S(=O)(=O)c2cc(Cl)ccc2Cl)cc(OC)c1	·	–	–
Cc1ccc(S(=O)(=O)Nc2cc(Sc3ncn[nH]3)c(O)c3ccccc23)c(C)c1	40	–	–
Fc1cc(F)cc(COC2CCCNC2)c1 (configuration not stated)	·	–	–
CC(=O)Nc1nc(COC(=O)c2[nH]c(C)c(C(=O)OC(C)C)c2C)cs1	–	46	–
Cc1ccc(CN(C)C(=O)CCl)o1	–	–	–
CC(=O)N1c2ccccc2Oc2c(c(=O)n(C)c(=O)n2C)C1c1cccc([N+](=O)[O-])c1 (configuration not stated)	·	–	–
O=C1NC(=O)C2C1Sc1[nH]c(=O)sc1C2c1ccco1 (configuration not stated)	·	–	45
CNc1nc(-c2cccc(C)c2C)ncc1F	–	–	–
COc1ccc(Cl)cc1C1=N/C(=C\c2ccccc2C(F)(F)F)C(=O)O1	–	–	–
Cc1cc(O)c(CN2CCCC2)c2c1C(=O)/C(=C/c1cc3ccccc3o1)O2	–	57	–
COc1ccc(CN2CCN(Cc3cccn3-c3ncccn3)CC2CCO)c(C)c1C (configuration not stated)	–	49	–
Cc1cc(O)c(C=O)c2c1C(=O)Oc1c(COC(=O)/C=C/C(=O)O)c(O)c(C(=O)O)c(C)c1O2	67	·	69
CC(=O)c1c(C)[nH]c(C(=O)Nc2nc(C)cs2)c1C	·	–	–
Cc1nn(C)c(Cl)c1/C=C1/CCCc2c1nc1ccccc1c2C(=O)O	–	57	–
C[n+]1c2cc(N)ccc2cc2ccc(N)cc21	·	120	68
COc1ccc(CN(CCc2c[nH]c3ccccc23)C(=O)CN(CC(C)C)C(=O)COCc2ccccc2)cc1OC	–	–	–
SMILES	mcGAS lum	NPYLR7 agonist	hcGAS lum
COc1ccc(C2c3sc(=O)[nH]c3SC3C(=O)NC(=O)C32)cc1 (configuration not stated)	·	–	–
N#CC(C#N)=Cc1cn(-c2ccccc2)nc1-c1cc2ccccc2o1	·	–	–
COc1ccc(C=CC(=O)c2cccs2)cc1O	55	–	–
OC[C@H]1O[C@@H](n2cnc3c(NC4CCCC4)nc(Cl)nc32)[C@@H](O)C1O (some centres not stated)	·	–	–
O=C(Nc1c(-c2ccc(C(F)(F)F)cc2)nc2ccccn12)C1CCC1	–	–	–
O=C1NC(=S)SC1=Cc1cc(O)c(O)c(Cl)c1	·	99.1	–
CCNC(C(=O)O)c1cc(Cl)cc(Cl)c1 (configuration not stated)	·	–	–
CCOc1ccc(-n2c(C(CC)N(Cc3ccccc3)C(=O)Nc3ccc(C)cc3)nc3ccccc3c2=O)cc1 (configuration not stated)	–	–	–
O=C(NN1C(=O)C2C3C=CC(C4CC34)C2C1=O)c1cccc(Cl)c1 (configuration not stated)	84.9	–	–
CCOC(=O)C(c1cc(OC)ccc1OC)C1C=CC(NC(=O)c2c(-c3c(Cl)cccc3Cl)noc2C)C1 (configuration not stated)	–	–	–
COCCNC(=O)C(NC(=O)c1ccccc1)C1CCN(C(=O)Cc2ccccc2)CC1 (configuration not stated)	–	–	–
FC(F)(F)c1cc(-c2ccccc2)nc2ncnn12	–	–	–
CCc1nn(C(C)C(=O)NC)c(=O)c2cc3occc3n12 (configuration not stated)	–	–	–
COc1cc(OC)c(OC)cc1CO	–	–	–
Cc1ccc(N2CCN(C(=O)c3snc4c(=O)n(CC(C)C)c(=O)[nH]c34)CC2)c(C)c1	·	–	–
O=C(CSc1cn(CC(=O)N2CCCCCC2)c2ccccc12)NC1CCCC1	–	42	–
COC(=O)C1CCN(S(=O)(=O)c2c(F)cc(F)cc2Br)CC1	·	88	–
CC(C)(C)CC(C)(C)Nc1c(-c2ccc(OC(=O)C3CCCCC3)cc2)nc2ccccn12	–	–	–
O=C1NC(=S)S/C1=C\C(Br)=C\c1ccccc1	51.5	–	–
CC1=NN(c2ccc(C(=O)NC(C)c3cc(C)oc3C)cc2)CC1 (configuration not stated)	·	–	–
Cc1sc2ncnc(N3CCC(C(=O)N4CCCCC4)CC3)c2c1C	·	–	–
O=C(NCc1cccc(C(F)(F)F)c1)c1ccc(CSc2nc(Cl)cc(N3CCCC3)n2)cc1	–	–	–
O=C(Cc1ccccc1F)Nc1nc2ccccc2o1	·	–	–
O=C1NC(=S)S/C1=C/c1cc(Br)c(O)c(Br)c1	42.5	–	–
Cc1cc(=O)n(CC2CO2)c(N)n1 (configuration not stated)	·	–	–
SMILES	mcGAS lum	NPYLR7 agonist	hcGAS lum
Cc1cc2c(c(-c3cccs3)c1)OC(CN)C2 (configuration not stated)	·	–	–
O=C(CCN(CCCN1CCOCC1)c1nc(-c2ccccc2Cl)nc2ccccc12)N1CCN(c2ccccc2F)CC1	–	–	–
COc1ccc(CN2C3CCC2CC(NC(=O)C24CC[C@@](C)(C(=O)O2)C4(C)C)C3)c(OC)c1 (some centres not stated)	76.4	–	–
N#Cc1cccc(C(=O)N2CCN(C(c3ccccc3)c3ccccc3)CC2)c1	–	–	–
COc1ccc(OC)c2c1CN(c1cc(C)nc3ccccc13)CC2O (configuration not stated)	·	–	–
Cn1nnnc1SCc1cc2c(cc1Br)OCO2	–	–	66.3
O=C1NC(=S)SC1=Cc1ccc(C(=O)O)cc1	65	–	–
CC(O)CNC(=O)c1c(O)nc2sccn2c1=O (configuration not stated)	–	–	–
COc1ccc(CN2CCN(Cc3cccn3-c3ncccn3)CC2CCO)c(F)c1 (configuration not stated)	·	–	–
Cc1ccc(-c2ccnc3c(C(=O)O)cnn23)o1	·	–	–
CC(C)(CNC(=O)C1CCN(S(=O)(=O)c2ccc(F)cc2)CC1)N1CCCCC1	–	–	–
CC(C)(C)OC(=O)NC1CCN(C(=O)C2CCCCC2C(=O)N2CCC(C#N)(c3ccccc3)CC2)C1 (configuration not stated)	–	–	–
CC(NC(=O)c1cccnc1N1CCCCC1)c1ccc(C#N)cc1 (configuration not stated)	–	–	–
Nc1nc(Cl)nc2c1ncn2[C@@H]1O[C@H](CO)[C@@H](O)[C@H]1O	·	76.1	–
CCCCC(CC)CN=C(N)NC(N)=NCCCCCCN=C(N)NC(N)=NCC(CC)CCCC (configuration not stated)	–	46!	–
CCSCCNC(=O)c1ccc(-c2cc(-c3cccc4c3OCCO4)[nH]n2)cc1	–	–	–
CC(C)C1CN(C(=O)Cn2cnnn2)CCC(=O)N1CC1CC1 (configuration not stated)	–	·	–
Cc1ccc(C(=O)NN2C(=O)C3C4C=CC(C5CC45)C3C2=O)cc1 (configuration not stated)	–	–	–

High-throughput results as filed in PubChem BioAssay.
